In PubChem BioAssay AID588501 (NMMLSC, 2011):
About 420 (0.12%) of roughly 360,000 compounds were called active. The entries come from a sample that favours actives as a whole. Values without a mark were called inactive. No stated cut-off is given here; in the data, active means inhibition above about 30%; inconclusive means no clear call, values can overlap the other calls; inactive means below that.

The compounds below were run against Lethal factor (Bacillus anthracis) (UniProt P15917) (assay: anthrax lethal factor cleavage blockers – biochemical, multiplex microsphere, MLPCN library, primary screen (AID 588501; further: plate controls were buffer without enzyme for full effect and enzyme alone for no effect)). Settings: multiplex microsphere protease cleavage assay, LF; at 10 µM; active compounds read high.
Sequence of Lethal factor (Bacillus anthracis) (P15917 whole entry, looked up): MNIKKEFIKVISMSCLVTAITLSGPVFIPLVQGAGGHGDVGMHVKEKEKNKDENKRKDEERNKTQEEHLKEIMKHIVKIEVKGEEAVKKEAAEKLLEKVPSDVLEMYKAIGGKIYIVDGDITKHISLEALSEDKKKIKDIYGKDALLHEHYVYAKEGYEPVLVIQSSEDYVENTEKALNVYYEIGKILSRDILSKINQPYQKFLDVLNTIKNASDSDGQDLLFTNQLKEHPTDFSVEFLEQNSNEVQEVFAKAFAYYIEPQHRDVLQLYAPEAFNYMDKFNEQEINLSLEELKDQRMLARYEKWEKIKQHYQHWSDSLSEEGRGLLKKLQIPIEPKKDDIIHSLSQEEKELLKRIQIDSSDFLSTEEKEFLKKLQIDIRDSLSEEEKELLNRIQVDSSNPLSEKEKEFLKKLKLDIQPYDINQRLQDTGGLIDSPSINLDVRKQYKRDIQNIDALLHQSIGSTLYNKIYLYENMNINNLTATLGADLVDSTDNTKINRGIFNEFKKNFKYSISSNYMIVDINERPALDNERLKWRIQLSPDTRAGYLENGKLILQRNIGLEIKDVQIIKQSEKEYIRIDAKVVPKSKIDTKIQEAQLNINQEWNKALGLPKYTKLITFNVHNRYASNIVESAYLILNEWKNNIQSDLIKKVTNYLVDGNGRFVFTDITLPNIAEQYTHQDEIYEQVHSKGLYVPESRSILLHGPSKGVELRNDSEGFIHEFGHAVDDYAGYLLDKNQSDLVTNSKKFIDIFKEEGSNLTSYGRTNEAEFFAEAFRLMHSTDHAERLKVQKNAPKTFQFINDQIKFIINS
Compound `CCn1c(CNC(=O)c2cc(OC)c(OC)c(OC)c2)cc2cc(C)ccc21` has an inhibition of -7.8%. `CC(C)n1c(SCC(=O)Nc2ccccc2N2CCCCC2)nc2c1c(=O)n(C)c(=O)n2C` showed an inhibition of 0%. `C=CCN(Cc1nc(-c2cc(OC)c3c(c2)OCO3)oc1C)C1CCS(=O)(=O)C1` (configuration not stated) showed an inhibition of -1.3%. In the case of `COc1cc(/C=C2\SC(=S)N(Nc3ncc(C(F)(F)F)cc3Cl)C2=O)cc(OC)c1OC`, the inhibition is reported as 61.6% (active). Compound `O=C(COc1ccc(S(=O)(=O)N2CCCC2)cc1[N+](=O)[O-])N1CCCCC1` has an inhibition of -2.5%. `COC(=O)CSc1ncnc2c1cnn2-c1ccc(C)cc1C` showed an inhibition of -4.4%. Work on `NNc1nc2c(Cl)cccc2s1` yielded an inhibition of -1.6%. `Cc1ccc2c(c1)C(O)(CC(=O)c1cccnc1)C(=O)N2` (configuration not stated) showed an inhibition of -1.9%. For `COc1ccc(C(=O)Nc2nc(-c3ccc(OC)cc3)c(-c3ccc([N+](=O)[O-])cc3)s2)cc1`, the inhibition was 30.1% (active). Compound `COc1ccc(NC(=S)N2CCc3cc(OC)c(OC)cc3C2)cc1` has an inhibition of -2.2%. Work on `COCCn1nnnc1CN1CCC(NC(=O)Nc2cccc(OC)c2)CC1` yielded an inhibition of 0.1%. With `NC1=NC(=O)S/C1=C\c1ccc(O)cc1` the inhibition was -0.1%. `COCc1cc(=O)[nH]c(SC)n1` was tested, and the inhibition was 45% (active). Compound `CCOc1ccc(CCNC(=O)C2=C(C)C(=O)OC23CCC(C)CC3)cc1OCC` (configuration not stated) has an inhibition of 1.1%. `C=CC[C@H](CC(=O)OC(C)(C)C)C(=O)OC[C@H]1CCCN1C(=O)[C@H](CC=C)CC(=O)N(CCO)Cc1ccccc1` was tested, and the inhibition was 1.8%. With `O=C(NC1CCCC1)C(c1ccco1)N(C(=O)c1ccco1)c1ccc(F)cc1` (configuration not stated) the inhibition was -0.3%. Work on `N#CC(Cc1cc2ccccc2n1S(=O)(=O)c1ccccc1)OCc1ccccc1` (configuration not stated) yielded an inhibition of -10.4%. In the case of `CC1CCN(CC(=O)Nc2nccs2)CC1`, the inhibition is reported as -13.6%. Compound `COCCNC(=O)C(c1ccc(O)cc1)N(C(=O)CCC(=O)Nc1nccs1)c1ccc(C)cc1` (configuration not stated) has an inhibition of -7%. `CCc1ccc(NC(=O)CS(=O)CC(=O)NCCCc2ccccc2)cc1` (configuration not stated) showed an inhibition of -1.4%. `CCOC1=C2[C@H]([C@H]3C(=O)N(c4ccccc4)C(=O)[C@H]3C1)[C@@H](c1ccccc1)N(S(=O)(=O)c1ccc(C)cc1)[C@H]2c1ccccc1` showed an inhibition of 4.4%. For `CCOCC(=O)NCc1ccc2c(c1)cc(C)n2C`, the inhibition was -2.3%. `CCc1nn(CCCC(=O)Nc2ccc(C)c(C)c2)c(=O)c2cc3occc3n12` showed an inhibition of -0.7%. In the case of `COc1ccc(Br)cc1CNCCc1cccc(Cl)c1`, the inhibition is reported as 43.6% (active). In the case of `COC(=O)C[n+]1cccc2ccccc21`, the inhibition is reported as 29.8% (active). `O=C(COc1ccc2c(C(F)(F)F)cc(=O)oc2c1)Nc1ccc2c(c1)OCCO2` gave an inhibition of -1.9%. Compound `O=C(NCc1ccccc1)C1C(=O)N(Cc2ccccc2)C(=O)C1C1(O)CCCC1` (configuration not stated) has an inhibition of 1.3%. For `Cc1cc(NCc2cccnc2)no1`, the inhibition was 4.1%. `COc1ccc([C@H]2CC(=O)C[C@@H](CCn3cc(CC4CCCC4)nn3)O2)cc1` showed an inhibition of -2.3%. In the case of `O=C(CCNC(=O)c1ccc([N+](=O)[O-])cc1)Nc1ccccc1N1CCOCC1`, the inhibition is reported as 3.7%. `COc1ccc(N(CCC#N)S(=O)(=O)c2ccc(Cl)cc2)cc1` was tested, and the inhibition was -0.4%. `CC(=NNC(=S)N1CCCCCC1)c1ccccn1` was tested, and the inhibition was 50% (active). With `Cc1cc(C)c(NC(=O)CN2CCCCCC2)c(C)c1` the inhibition was -3.3%. `COC(=O)c1ccc(NC(=O)C23CC4CC(C2)CC(n2cnc(Cl)n2)(C4)C3)cc1` was tested, and the inhibition was -3.6%. `CN(Cc1cn(Cc2ccc(C(F)(F)F)cc2)nn1)C1CN(Cc2cn(Cc3ccc(C(F)(F)F)cc3)nn2)S(=O)(=O)C1` (configuration not stated) gave an inhibition of -0.1%. `CN(C(=O)c1cccc(NC(=O)Cc2cccc([N+](=O)[O-])c2)c1)C1CCCCC1` was tested, and the inhibition was 2.5%. For `O=C(c1ccc(Cl)cc1)N1N=C(c2ccccn2)CC1(O)C(F)(F)F` (configuration not stated), the inhibition was -6.7%. Compound `COC(=O)CNS(=O)(=O)c1ccc(Cc2ccc(S(=O)(=O)NCC(=O)OC)cc2)cc1` has an inhibition of -2.1%. `Cc1cc(C)c(CN2CCN(C(=O)Cn3ccc(NC(=O)OCc4ccccc4)nc3=O)CC2)c(C)c1` was tested, and the inhibition was -0.5%. With `CC(C)N(C(=O)Cn1cc(SCC(=O)N2CCCC2)c2ccccc21)C(C)C` the inhibition was -0.2%. Compound `Cc1cccc(C)c1NC(=O)CNC(=O)c1ccc(N2CCOCC2)c([N+](=O)[O-])c1` has an inhibition of -3%. Work on `CCCCN1CC(COc2ccccc2)Oc2cccc(F)c2S1(=O)=O` (configuration not stated) yielded an inhibition of -2.2%. For `Brc1ccc2ncnc(NCc3cccnc3)c2c1`, the inhibition was 42.4% (active). Compound `CCCCC(CC)CNC(=O)C(=O)C1C(=O)Nc2ccccc21` (configuration not stated) has an inhibition of -2.2%. With `Cn1cc(CCC(=O)N2CCCC(C(=O)c3ccc(C(C)(C)C)cc3)C2)cn1` (configuration not stated) the inhibition was -0.9%. For `Cn1c(SCC(=O)c2ccccc2)ncc(C(=O)Nc2ccc(F)cc2)c1=O`, the inhibition was -1.5%. `CCOC(=O)N1CCN(C(=O)c2ccc3c(=O)n(CCc4ccc(OC)c(OC)c4)c(=O)[nH]c3c2)CC1` showed an inhibition of -2.6%. `CC(=O)Nc1ccc(S(=O)(=O)NCC(=O)OCC(=O)c2ccc[nH]2)cc1` gave an inhibition of 4.9%. `COc1ccccc1C(=O)Nc1ccnn1C1CCN(C(=O)C(C)(C)C)CC1` showed an inhibition of -1.9%. Compound `Cc1c(Br)ccc(NC(=O)COc2ccccc2C(N)=O)c1C` has an inhibition of 0.9%. In the case of `CCCc1cc(=O)[nH]c(SCc2ccc(C#N)cc2)n1`, the inhibition is reported as 2.2%. In the case of `COc1ccc2[nH]c(=O)c(C3c4cc(OC)c(OC)cc4CCN3C(=O)c3ccco3)cc2c1` (configuration not stated), the inhibition is reported as -1.5%. `Fc1ccccc1OCCCCn1cncn1` was tested, and the inhibition was 7.4%. For `Clc1ccc(Cn2ncc3c(NCc4cccnc4)ncnc32)cc1`, the inhibition was -6.4%. `CC(C)C[C@@H]1Cc2[nH][nH]c(=O)c2[C@H](CCc2ccccc2)O1` was tested, and the inhibition was -14.1%. `COC(=O)[C@H]1Cc2cnoc2C[C@]1(C)C(=O)O` was tested, and the inhibition was 4.2%. `CCCCNc1ccc(C(=O)Nc2cccc(C)n2)cc1[N+](=O)[O-]` was tested, and the inhibition was -4.4%.
